Results taken from PubChem BioAssay (NCATS).
Results filed as inconclusive are left out. Values without a mark were called inactive. The call rests on the fitted dose curve; in most records, active means well fitted cell-killing curve with a large enough effect; inconclusive means small, poorly fitted or top-dose-only effect, or effect the other way; inactive means flat fitted curve, though single readings scatter.

The molecules below were run on PA-1 (assay: Primary qHTS to identify gynecologic anti-cancer compounds using libraries of approved drugs and bioactive compounds (AID 1345084; further: nearly all actives have a fitted effect of over 55% in size)). Conditions: Gynecologic cancer cell panel viability, ATPlite luminescence, 48 h; series mostly up to 57.5 µM; activity change, negative = cytotoxicity: at the top concentration.
Procedure, shortened: (§1)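 Measured: luminescence after ATPlite addition (15 min, RT). Exposure: 48 h, 37 C, 5% CO2.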
On the % scale 0 is the no-effect control and ±100 the full control effect.

Row | Structure (SMILES) | activity change, negative = cytotoxicity
1 | NC(=O)N1c2ccccc2C=Cc2ccccc21 | -1.52%
2 | CCCN(CCC)CCc1cccc2c1CC(=O)N2 | 11.5%
3 | CCn1nc(C(=O)O)c(=O)c2cc3c(cc21)OCO3 | 2.55%
4 | CCc1c(C)[nH]c2c1C(=O)C(CN1CCOCC1)CC2 (stereo not given) | 0.598%
5 | COc1ccc2c(c1OC)C(=O)O[C@@H]2[C@H]1c2c(cc3c(c2OC)OCO3)CCN1C | -2.98%
6 | COc1cc(Cc2cnc(N)nc2N)cc(OC)c1OC | 4.09%
7 | N[C@@H](COP(=O)(O)O)C(=O)O | 13.6% [at 25.3 µM]
8 | CN1CCN(CC(=O)N2c3ccccc3C(=O)Nc3cccnc32)CC1 | 18.1% [at 6.55 µM]
9 | CN/C(=C\[N+](=O)[O-])NCCSCc1ccc(CN(C)C)o1 | 1.48%
10 | OC(CCN1CCCCC1)(c1ccccc1)C1CCCCC1 (stereo not given) | -2.05%
11 | CCN1CCC[C@H]1CNC(=O)c1c(O)c(Cl)cc(Cl)c1OC | 5.08%
12 | COC(=O)C1=C(C)NC(C)=C(C(=O)OC(C)(C)CN(C)CCC(c2ccccc2)c2ccccc2)C1c1cccc([N+](=O)[O-])c1 (stereo not given) | -23.2%
13 | CC(=O)Nc1nnc(S(N)(=O)=O)s1 | 8.14%
14 | CN(C)CCCN1c2ccccc2Sc2ccccc21 | -22.6%
15 | CC(C)NCC(O)c1cc(O)cc(O)c1 (stereo not given) | 2.88%
16 | CN(C)CCOC(=O)COc1ccc(Cl)cc1 | 3.9%

Row | Structure (SMILES) | activity change, negative = cytotoxicity
17 | CNC1(C)C2CCC(C2)C1(C)C (stereo not given) | 0.289%
18 | CCCCNc1c(C(=O)OCC)c(C)nc2c1cnn2CC | -2.15%
19 | CN(C)C/C=C(/c1ccc(Br)cc1)c1cccnc1 | 1.58%
20 | CO[C@@]1(NC(=O)CSCC#N)C(=O)N2C(C(=O)O)=C(CSc3nnnn3C)CS[C@@H]21 | 0.217%
21 | CCN1CCc2nc(N)oc2CC1 | 9.16%
22 | C[C@]12CCC(=O)C=C1CC[C@@H]1[C@@H]2CC[C@@]2(C)[C@H]1CC[C@]2(O)C(=O)CO | -0.704%
23 | CCN(CC)CC(=O)Nc1c(C)cccc1C | -4.92%
24 | C(=C\c1ccccc1)/CN1CCN(C(c2ccccc2)c2ccccc2)CC1 | 11.4%
25 | Cc1nc2ccccn2c(=O)c1CCN1CCC(C(=O)c2ccc(F)cc2)CC1 | -3.46%
26 | c1ccc2c(c1)CCCC2C1=NCCN1 (stereo not given) | 9.5%
27 | Cc1nc2sccn2c(=O)c1CCN1CCC(=C(c2ccc(F)cc2)c2ccc(F)cc2)CC1 | -0.647%
28 | CCCNC(C)C(=O)Nc1ccccc1C (stereo not given) | -0.347%
29 | CN1C[C@H](C(=O)N[C@]2(C)O[C@@]3(O)[C@@H]4CCCN4C(=O)[C@H](Cc4ccccc4)N3C2=O)C[C@@H]2c3cccc4[nH]cc(c34)C[C@H]21 | -0.114%
30 | Cc1nnc(SCC2=C(C(=O)O)N3C(=O)[C@@H](NC(=O)Cn4cnnn4)[C@H]3SC2)s1 | -0.47%
31 | Fc1ccc(C(c2ccc(F)cc2)N2CCN(C/C=C/c3ccccc3)CC2)cc1 | -6.42%

Each molecule was assayed on SKOV3 in the same assay as above. Conditions: Gynecologic cancer cell panel viability, ATPlite luminescence, 48 h; series mostly up to 57.5 µM; activity change, negative = cytotoxicity: at the top concentration.
Procedure, shortened: as §1

Row | Structure (SMILES) | activity change, negative = cytotoxicity
32 | CCCN(CCC)CCc1cccc2c1CC(=O)N2 | 5.31%
33 | CCc1c(C)[nH]c2c1C(=O)C(CN1CCOCC1)CC2 (stereo not given) | 5.12%
34 | C[C@]12CCC(=O)C=C1CC[C@@H]1[C@@H]2C(=O)C[C@@]2(C)[C@H]1CC[C@]2(O)C(=O)CO | 10.1%
35 | N[C@@H](COP(=O)(O)O)C(=O)O | -5.37% [at 25.3 µM]
36 | CN1CCN(CC(=O)N2c3ccccc3C(=O)Nc3cccnc32)CC1 | 8.94% [at 6.55 µM]
37 | COc1ccc(CCN(C)CCCC(C#N)(c2cc(OC)c(OC)c(OC)c2)C(C)C)cc1OC (stereo not given) | -11.9%
38 | OC(CCN1CCCCC1)(c1ccccc1)C1CCCCC1 (stereo not given) | -0.232%
39 | CN(C)CCCN1c2ccccc2Sc2ccccc21 | -5.36%
40 | CC(C)NCC(O)c1cc(O)cc(O)c1 (stereo not given) | 8.47%
41 | CCCCCCCC/C=C\CCCCCCCC(=O)NCc1ccc(O)c(OC)c1 | -26.4%
42 | CN(C)C/C=C(/c1ccc(Br)cc1)c1cccnc1 | 5.2%
43 | CO[C@@]1(NC(=O)CSCC#N)C(=O)N2C(C(=O)O)=C(CSc3nnnn3C)CS[C@@H]21 | 3.97%
44 | C[C@]12CCC(=O)C=C1CC[C@@H]1[C@@H]2CC[C@@]2(C)[C@H]1CC[C@]2(O)C(=O)CO | -5.76%
45 | CCN(CC)CC(=O)Nc1c(C)cccc1C | -0.194%
46 | Cc1nc2sccn2c(=O)c1CCN1CCC(=C(c2ccc(F)cc2)c2ccc(F)cc2)CC1 | -2.11%
47 | CCCNC(C)C(=O)Nc1ccccc1C (stereo not given) | -0.218%
48 | O=C(O)CP(=O)(O)O | -5.37%
49 | CN1C[C@H](C(=O)N[C@]2(C)O[C@@]3(O)[C@@H]4CCCN4C(=O)[C@H](Cc4ccccc4)N3C2=O)C[C@@H]2c3cccc4[nH]cc(c34)C[C@H]21 | 0%
50 | Cc1nnc(SCC2=C(C(=O)O)N3C(=O)[C@@H](NC(=O)Cn4cnnn4)[C@H]3SC2)s1 | -7.73%
51 | Fc1ccc(C(c2ccc(F)cc2)N2CCN(C/C=C/c3ccccc3)CC2)cc1 | 0%

What follows are molecules tested on Tov-21-G in the same assay as above. Conditions: Gynecologic cancer cell panel viability, ATPlite luminescence, 48 h; series mostly up to 57.5 µM; activity change, negative = cytotoxicity: at the top concentration.
Procedure, shortened: as §1

Row | Structure (SMILES) | activity change, negative = cytotoxicity
52 | CN(C(=O)CCCOc1ccc2[nH]c(=O)ccc2c1)C1CCCCC1 | -3.41%
53 | NC(=O)N1c2ccccc2C=Cc2ccccc21 | -0.0788%
54 | CCCN(CCC)CCc1cccc2c1CC(=O)N2 | -1.35%
55 | CCn1nc(C(=O)O)c(=O)c2cc3c(cc21)OCO3 | 0.142%
56 | CCc1c(C)[nH]c2c1C(=O)C(CN1CCOCC1)CC2 (stereo not given) | -1.36%
57 | C[C@]12CCC(=O)C=C1CC[C@@H]1[C@@H]2C(=O)C[C@@]2(C)[C@H]1CC[C@]2(O)C(=O)CO | 4.28%
58 | COc1ccc2c(c1OC)C(=O)O[C@@H]2[C@H]1c2c(cc3c(c2OC)OCO3)CCN1C | -6.23%
59 | COc1cc(Cc2cnc(N)nc2N)cc(OC)c1OC | 8.93%
60 | N[C@@H](COP(=O)(O)O)C(=O)O | 12.3% [at 25.3 µM]
61 | CN1CCN(CC(=O)N2c3ccccc3C(=O)Nc3cccnc32)CC1 | 7.44% [at 6.55 µM]
62 | COc1ccc(CCN(C)CCCC(C#N)(c2cc(OC)c(OC)c(OC)c2)C(C)C)cc1OC (stereo not given) | -3.66%
63 | OC(CCN1CCCCC1)(c1ccccc1)C1CCCCC1 (stereo not given) | -1.94%
64 | CCN1CCC[C@H]1CNC(=O)c1c(O)c(Cl)cc(Cl)c1OC | 4.06%
65 | COC(=O)C1=C(C)NC(C)=C(C(=O)OC(C)(C)CN(C)CCC(c2ccccc2)c2ccccc2)C1c1cccc([N+](=O)[O-])c1 (stereo not given) | 4.23%
66 | CC(=O)Nc1nnc(S(N)(=O)=O)s1 | 6.61%
67 | CN(C)CCCN1c2ccccc2Sc2ccccc21 | 6.48%
68 | CC(C)NCC(O)c1cc(O)cc(O)c1 (stereo not given) | -3.67%

Row | Structure (SMILES) | activity change, negative = cytotoxicity
69 | CN(C)CCOC(=O)COc1ccc(Cl)cc1 | -0.88%
70 | CNC1(C)C2CCC(C2)C1(C)C (stereo not given) | 1.28%
71 | CCCCNc1c(C(=O)OCC)c(C)nc2c1cnn2CC | -10.8%
72 | CN(C)C/C=C(/c1ccc(Br)cc1)c1cccnc1 | -1.28%
73 | CO[C@@]1(NC(=O)CSCC#N)C(=O)N2C(C(=O)O)=C(CSc3nnnn3C)CS[C@@H]21 | 11.8%
74 | CCN1CCc2nc(N)oc2CC1 | 12.5%
75 | C[C@]12CCC(=O)C=C1CC[C@@H]1[C@@H]2CC[C@@]2(C)[C@H]1CC[C@]2(O)C(=O)CO | -3.62%
76 | CCN(CC)CC(=O)Nc1c(C)cccc1C | 2.78%
77 | C(=C\c1ccccc1)/CN1CCN(C(c2ccccc2)c2ccccc2)CC1 | -0.803%
78 | Cc1nc2ccccn2c(=O)c1CCN1CCC(C(=O)c2ccc(F)cc2)CC1 | -17.7%
79 | c1ccc2c(c1)CCCC2C1=NCCN1 (stereo not given) | 8.08%
80 | Cc1nc2sccn2c(=O)c1CCN1CCC(=C(c2ccc(F)cc2)c2ccc(F)cc2)CC1 | -1.23%
81 | CCCNC(C)C(=O)Nc1ccccc1C (stereo not given) | -1.45%
82 | O=C(O)CP(=O)(O)O | 1.18%
83 | CN1C[C@H](C(=O)N[C@]2(C)O[C@@]3(O)[C@@H]4CCCN4C(=O)[C@H](Cc4ccccc4)N3C2=O)C[C@@H]2c3cccc4[nH]cc(c34)C[C@H]21 | 0.953%
84 | Cc1nnc(SCC2=C(C(=O)O)N3C(=O)[C@@H](NC(=O)Cn4cnnn4)[C@H]3SC2)s1 | -0.408%
85 | Fc1ccc(C(c2ccc(F)cc2)N2CCN(C/C=C/c3ccccc3)CC2)cc1 | 3.24%
